# Structures can show the parent of a compound that is named as a salt. ± gives the standard deviation of the averaged measurements. The full ranking holds about 2,600 compounds; the median of “MBP+ mature oligodendrocyte number relative to DMSO vehicle control” is about -0.34, and the highest 2% start at about 13. This excerpt belongs to a sample that is enriched for the highest values.
# System: jimpy (Plp1 jimpy) mouse iPSC-derived oligodendrocyte progenitor cells
# Test: MBP+ mature oligodendrocyte number relative to DMSO vehicle control (SDs above negative control mean); higher = more surviving jimpy oligodendrocytes (rescue)
# Settings: 10 µM; 3 days
# 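Note: 10 µM single dose with 3-day oligodendrocyte differentiation.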
row,SMILES,MBP+ mature oligodendrocyte number
1,NCCOc1cc(C(=O)Nc2cc(OCCN)c3ccccc3n2)nc(C(=O)Nc2cc(OCCN)c3ccccc3n2)c1 [Pyridostatin trifluoroacetate salt],-3.78
2,COc1ccccc1CN[C@H]1CCCN[C@H]1c1ccccc1,-0.711
3,CSc1c(C)c(SC)n2ccncc12 [Oltipraz metabolite M2],-2.35
4,CC(C)NC[C@H](O)COc1ccc(CCOCC2CC2)cc1 [Levobetaxolol HCl],9.7
5,CN(C)C(=O)Nc1cccc(-c2ccc(N(C)C)cc2)c1 [Atglistatin],6.21
6,COc1cc2c[n+](C)c3c4cc5c(cc4ccc3c2cc1OC)OCO5 [Nitidine chloride],< -4.47
7,N#CC1(c2ccc(NC(=O)c3cccnc3NCc3ccncc3)cc2)CCCC1 [Apatinib],2.86
8,CN(C/C=C/C#CC(C)(C)C)Cc1cccc2ccccc12 [Terbinafine HCl],4.54
9,CN(Cc1ccc(C(C)(C)C)cc1)Cc1cccc2ccccc12 [Butenafine HCl],21.1
10,CN(C/C=C/C#CC(C)(C)C)Cc1cccc2ccccc12 [Terbinafine],1.87
11,COc1ccc(CNCc2cccc3ccccc23)cc1,-1.56
12,C[C@H]1C[C@H]2[C@@H]3CCC4=CC(=O)C=C[C@]4(C)[C@@]3(F)[C@@H](O)C[C@]2(C)[C@@]1(O)C(=O)CO [Betamethasone],6.53 ± 6.4
13,CCC(=O)OCC(=O)[C@@]1(OC(=O)CC)[C@@H](C)C[C@H]2[C@@H]3CCC4=CC(=O)C=C[C@]4(C)[C@@]3(Cl)[C@@H](O)C[C@@]21C [Beclomethasone dipropionate],7.8
14,C[C@@H]1C[C@H]2[C@@H]3C[C@H](F)C4=CC(=O)C=C[C@]4(C)[C@@]3(F)[C@@H](O)C[C@]2(C)[C@@]1(O)C(=O)CO [Flumethasone],8.94
15,CCC(=O)O[C@]1(C(=O)CCl)[C@@H](C)C[C@H]2[C@@H]3CCC4=CC(=O)C=C[C@]4(C)[C@@]3(F)[C@@H](O)C[C@@]21C [Clobetasol propionate],12.8
16,CCC(=O)O[C@]1(C(=O)SCF)[C@H](C)C[C@H]2[C@@H]3C[C@H](F)C4=CC(=O)C=C[C@]4(C)[C@@]3(F)[C@@H](O)C[C@@]21C [Fluticasone propionate],8.9
17,CCC(=O)O[C@]1(C(=O)CCl)[C@@H](C)C[C@H]2[C@@H]3C[C@H](F)C4=CC(=O)C=C[C@]4(C)[C@@]3(F)[C@@H](O)C[C@@]21C [Halobetasol Propionate],21.4
18,CO[C@H]1C(=O)[C@]2(C)[C@@H](OC)C[C@H]3OC[C@@]3(OC(C)=O)[C@H]2[C@H](OC(=O)c2ccccc2)[C@]2(O)C[C@H](OC(=O)[C@H](O)[C@@H](NC(=O)OC(C)(C)C)c3ccccc3)C(C)=C1C2(C)C [Cabazitaxel],-3.71
